According to PubChem BioAssay:
Calls of active or inactive are those of the source.

Columns and labels:
[1] = A549 cell viability effects, profiling panel, calcein-AM fluorescence, 48 h, basal (AID 1162); conditions: higher = more signal
[2] = adipocyte viability effects, profiling panel, cell-based, 3T3-L1 adipocytes, calcein-AM fluorescence, 48 h, basal (AID 1163); conditions: 3T3-L1 adipocytes viability, higher = more signal
[3] = HepG2 cell viability effects, profiling panel, calcein-AM fluorescence, 48 h, basal (AID 1164); conditions: higher = more signal
[4] = MM1S cell viability effects, profiling panel, calcein-AM fluorescence, 48 h, basal (AID 1165); conditions: higher = more signal;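 further: viability of MM1S multiple myeloma cells under basal unstimulated conditions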
[5] = basal RPMI8226 viability, no added stimulus, profiling panel, cell-based, calcein-AM fluorescence, 48 h, PK04 Diversity Set (AID 1166); conditions: RPMI8226 myeloma viability, higher = more signal;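 further: cells grown under basal conditions without added stimulus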
[6] = basal HepG2 mitochondrial membrane potential changes, profiling panel, cell-based, JC-1 fluorescence, 24 h, 100 nL compound (AID 1167); conditions: higher = more signal
[7] = basal 3T3-L1 adipocyte mitochondrial potential changes, profiling panel, cell-based, JC-1 fluorescence, 3T3-L1 adipocytes, 24 h, 100 nL compound (AID 1168); conditions: JC-1 mitochondrial fluorescence, higher = more signal, called active from +8 up or from −8 down
[8] = basal RPMI8226 mitochondrial membrane potential changes, profiling panel, cell-based, JC-1 fluorescence, 24 h, 100 nL compound (AID 1169); conditions: RPMI8226 myeloma, JC-1 mitochondrial potential fluorescence, higher = more signal
[9] = basal MM1S mitochondrial membrane potential changes, profiling panel, cell-based, JC-1 fluorescence, 24 h, 100 nL compound (AID 1170); conditions: higher = more signal
[10] = A549 lung cancer cell viability effects, profiling panel, resazurin fluorescence, 24 h, PK04 Diversity Set (AID 1171); conditions: higher = more signal, called active from +8 up or from −8 down
Further: test concentration not given here.

SMILES	z-score [1]	z-score [2]	z-score [3]	z-score [4]	z-score [5]	z-score [6]	z-score [7]	z-score [8]	z-score [9]	z-score [10]
C#CCCCON=C1[C@H]2CCn3c(=O)n(Cc4cc5c(cc4Cl)OCO5)c(=O)n3[C@H]2[C@H](O)[C@@H]2O[C@H]12	0.328	-0.237	0.484	-0.0822	0.644	-0.663	-1.1 (inactive)	-0.123	0.00911	-0.188 (inactive)
COC(=O)[C@H](C)NC(=O)CCC1CC(OC(=O)NCc2ccc3c(c2)OCO3)CC2(CCCC(COC(=O)NCc3ccccc3)O2)O1 (stereo not given in full)	3.03	-0.645	0.558	-0.147	1.27	1.33	0.552 (inactive)	0.195	-0.882	0.409 (inactive)
CC(C)=CCCC(C)=CCON=C1C[C@@H](O)[C@@H](O)[C@@H]2[C@@H]3C(=O)N(c4cccc(Oc5ccccc5)c4)C(=O)[C@@H]3CC[C@H]12	0.0267	-0.796	0.285	-1.97	0.504	-0.253	0.496 (inactive)	-0.203	-0.907	0.533 (inactive)
COc1ccc(COC(=O)NN=C2C[C@@H](O)[C@@H](O)[C@@H]3[C@@H]4C(=O)N([C@@H](C)c5ccccc5)C(=O)[C@@H]4CC[C@H]23)cc1	-0.0502	0.155	-0.791	0.145	-0.486	-0.888	-0.653 (inactive)	-0.0767	0.493	0.541 (inactive)
O=C1[C@H]2CCn3c(=O)n(-c4ccccc4)c(=O)n3[C@H]2[C@H](O)[C@@H]2O[C@H]12	0.0313	-0.226	-0.352	-1.32	-0.19	-0.237	-0.169 (inactive)	-0.104	-0.351	-0.331 (inactive)
O=C1[C@H]2[C@H]3[C@H](O)[C@H](O)CC(=NO[C@@H]4O[C@H](CO)[C@@H](O)[C@H](O)[C@H]4O)[C@@H]3CC[C@H]2C(=O)N1C[C@@H]1CCCO1	-0.863	-0.0334	-0.618	-0.0584	-2.03	-0.42	-0.0322 (inactive)	0.0485	-1.16	0.226 (inactive)
COC(=O)CC=C[C@@H](C)[C@@H](C=NOC(C)CN1CCCCc2nc(C)c(C)cc21)NS(=O)(=O)c1ccc(C)cc1 (stereo not given in full)	-0.366	0.61	0.0477	0.0238	-0.141	-0.246	-0.442 (inactive)	-1.02	-0.0131	-0.204 (inactive)
CC#CCOCCC=C1c2ccccc2[C@@H](OC)[C@@H]1C	0.0337	0.182	0.788	-2.36	-0.234	-0.19	-0.669 (inactive)	-0.773	-0.831	0.349 (inactive)
CC(=O)OC[C@H]1O[C@H](CC=NOC(C)CN2CCCc3nc(C)c(C)cc32)C=C[C@@H]1OC(C)=O (stereo not given in full)	-0.234	0.114	-0.806	-2.94	-0.639	-0.706	0.264 (inactive)	-0.131	-0.188	-0.135 (inactive)
C[C@]12CCC3c4ccc(OCC5CO5)cc4CCC3C1CC[C@@H]2O (stereo not given in full)	0.45	0.277	0.266	-2.59	-1.06	1.15	0.121 (inactive)	0.0313	-0.046	2.25 (inactive)
COc1ccc(COC(=O)NN=C2C[C@@H](O)[C@@H](O)[C@@H]3[C@@H]4C(=O)N(C[C@@H]5CCCO5)C(=O)[C@@H]4CC[C@H]23)cc1	0.0369	-0.0792	-0.592	0.634	-0.107	-0.402	-1.22 (inactive)	-0.148	-1.02	-0.0101 (inactive)
O=C(NN=C1C[C@@H](O)[C@@H](O)[C@@H]2[C@@H]3C(=O)N(c4ccc(F)cc4F)C(=O)[C@@H]3CC[C@H]12)OCc1ccccc1	-0.299	-0.198	-1.39	-0.46	0.707	0.344	0.533 (inactive)	0.0563	-0.741	1.88 (inactive)
COC(=O)[C@@H]1CC[C@H](C)[C@@H](c2ccc(Br)cc2)N1C[C@H](O)CN=[N+]=[N-]	0.128	0.878	-0.671	0.572	-0.878	-0.0153	-0.416 (inactive)	-0.443	0.75	-0.624 (inactive)
CC(CCN1CCCc2nc(C)c(C)cc21)=NO[C@H](C)c1cn([C@@H]2COC[C@H]2O)nn1	0.105	-0.563	0.243	-0.674	-0.0215	0.219	0.707 (inactive)	0.641	-0.825	-0.294 (inactive)
CO[C@@H]1COC(=O)CC=C[C@H](C)[C@H](OC)COC(=O)[C@@H]2CCCN2C(=O)CC=C[C@H]1C	-0.125	0.846	-0.138	0.0805	-0.822	1.07	0.332 (inactive)	0.114	1.03	-0.541 (inactive)
O=C(NN=C1C[C@@H](O)[C@@H](O)[C@@H]2[C@@H]3C(=O)N(Cc4ccccc4)C(=O)[C@@H]3CC[C@H]12)OCc1ccccc1	0.614	0.52	-0.604	0.881	-0.256	0.846	0.415 (inactive)	-0.415	-0.427	0.288 (inactive)
C[C@@H](c1ccccc1)N1C(=O)[C@H]2[C@H]3[C@H](O)[C@H](O)CC(=NOC[C@@H](O)COCc4ccco4)[C@H]3CC[C@H]2C1=O	-0.428	0.565	-0.187	0.352	-1.83	-0.137	-0.387 (inactive)	-0.84	-0.0829	-0.268 (inactive)
CC(CCN1CCCc2nc(C)c(C)cc21)=NOC[C@@H](O)COCc1ccco1	0.604	0.827	-0.496	-1.31	-0.441	-1.46	-0.126 (inactive)	0.0583	-0.0723	0.287 (inactive)
C=CC[C@@H]1C=C[C@H](Oc2ccc(C)cc2)[C@@H](COC(=O)NCc2cccc3ccccc23)O1	-0.273	0.479	-0.542	-1.41	-1.71	0.294	-0.483 (inactive)	0.78	0.147	1.99 (inactive)
CCN1C(=O)[C@H]2[C@H]3[C@H](O)[C@H](O)CC(=NNC(=O)OCc4ccccc4)[C@H]3CC[C@H]2C1=O	-0.365	0.888	-0.0764	-1.59	0.507	-0.559	-0.978 (inactive)	0.083	0.409	-0.218 (inactive)
CC(C)=NO[C@H](C)c1cn([C@@H]2COC[C@H]2O)nn1	0.874	-0.573	0.818	0.0495	-0.275	1.01	0.0682 (inactive)	0.183	-0.593	-0.483 (inactive)
COc1ccc(COC(=O)NN=C2C[C@@H](O)[C@@H](O)[C@@H]3[C@@H]4C(=O)N(C5CCCCC5)C(=O)[C@@H]4CC[C@@H]23)cc1	0.0391	1.11	0.494	0.419	0.3	-0.0284	-0.297 (inactive)	-0.375	-0.269	-0.533 (inactive)
CC(=O)OC[C@H]1O[C@H](CCON=C(C)CCN2CCCc3nc(C)c(C)cc32)C=C[C@@H]1OC(C)=O	0.235	-0.9	-0.667	-1.85	-1.27	-0.689	-0.805 (inactive)	1.03	-0.033	-0.221 (inactive)
COc1ccc(COC(=O)NN=C2C[C@@H](O)[C@@H](O)[C@@H]3[C@@H]4C(=O)N(C[C@@H]5CCCO5)C(=O)[C@@H]4CC[C@@H]23)cc1	0.795	-0.825	0.245	-0.657	0.51	0.567	0.658 (inactive)	-0.252	-1.38	-0.547 (inactive)
